# Laboratory results from PubChem BioAssay.
# Values without a mark were called inactive. For part of these data: Results with a measured potency or affinity are listed apart. Active and inactive are the calls of the source. Unless noted, no rule for the calls is given here.
# Columns and labels:
# [1] = antimalarial activity against Dd2 strain (AID 2302;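 active = growth inhibition above 50% at the single 2 µM test dose, taken to imply half-maximal potency below 2 µM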;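 also: 0% = DMSO untreated growth and 100% = chloroquine plus artemisinin killed control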); conditions: P. falciparum Dd2 in RBCs, LDH growth readout, 72 h; at 2 µM; stronger effect = higher value
# [2] = HepG2 cytotoxicity, primary screen, cytotoxicity control for P. falciparum antimalarial project, cell-based, ATP luminescence (AID 2303;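 active = inhibition above 50%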;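 also: 0% = DMSO wells and 100% = digitonin-killed cells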); conditions: HepG2 viability, 24-48 h, at 10 µM, stronger effect = higher value
# [3] = biological target: L-lactate dehydrogenase (Plasmodium falciparum (isolate CDC / Honduras)) (UniProt Q27743); assay: PfLDH activity inhibition – cell lysate, 3D7 strain, counter-screen for P. falciparum growth inhibition project (AID 2304);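 also: 0% = vehicle and 100% = reference inhibitor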; conditions: P. falciparum 3D7 crude extract, LDH APAD/NBT absorbance; at 2 µM; stronger effect = higher value
# [4] = inhibition of 3D7 malaria parasite growth – strain 3D7 (AID 2306);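 also: 0% = DMSO wells and 100% = chloroquine plus artemisinin control wells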; conditions: P. falciparum 3D7 erythrocytic growth, LDH absorbance, 72 h; at 2 µM; stronger effect = higher value
# [5] = biological target: Calcium-dependent protein kinase 1 (Plasmodium falciparum (isolate 3D7)) (UniProt P62344); assay: PfCDPK1 kinase inhibitors, biochemical, TCAMS library (AID 1159585; cut-off not given, nearly all actives have IC50 up to about 0.98 µM;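 also: inhibitors leave more ATP so luminescence rises with inhibition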); conditions: recombinant PfCDPK1, Kinase-Glo ATP depletion luminescence
# [6] = biological target: Plasmodium falciparum protein kinase 6 (PK6, PF3D7_1337100) (UniProt Q8IDW1); assay: PfPK6 kinase inhibitors, biochemical, TCAMS library (AID 1159586); conditions: recombinant PfPK6, Kinase-Glo ATP depletion luminescence
# [7] = biological target: Protein kinase 7 (PK7), Plasmodium falciparum 3D7 (PF3D7_0213400) (UniProt Q7YTF7); assay: inhibition of Plasmodium PK7 catalytic activity – biochemical, TCAMS antimalarial set, Kinase-Glo luminescence (AID 1159587); conditions: recombinant PfPK7, Kinase-Glo ATP depletion luminescence
# [8] = biological target: Calcium-dependent protein kinase 4 (Plasmodium falciparum (isolate 3D7)) (UniProt Q8IBS5); assay: PfCDPK4 kinase inhibitors, biochemical, TCAMS library (AID 1159588; cut-off not given, nearly all actives have IC50 up to about 0.91 µM); conditions: recombinant PfCDPK4, Kinase-Glo ATP depletion luminescence
# Calcium-dependent protein kinase 4 (Plasmodium falciparum (isolate 3D7)), sequence (Q8IBS5 whole entry, looked up): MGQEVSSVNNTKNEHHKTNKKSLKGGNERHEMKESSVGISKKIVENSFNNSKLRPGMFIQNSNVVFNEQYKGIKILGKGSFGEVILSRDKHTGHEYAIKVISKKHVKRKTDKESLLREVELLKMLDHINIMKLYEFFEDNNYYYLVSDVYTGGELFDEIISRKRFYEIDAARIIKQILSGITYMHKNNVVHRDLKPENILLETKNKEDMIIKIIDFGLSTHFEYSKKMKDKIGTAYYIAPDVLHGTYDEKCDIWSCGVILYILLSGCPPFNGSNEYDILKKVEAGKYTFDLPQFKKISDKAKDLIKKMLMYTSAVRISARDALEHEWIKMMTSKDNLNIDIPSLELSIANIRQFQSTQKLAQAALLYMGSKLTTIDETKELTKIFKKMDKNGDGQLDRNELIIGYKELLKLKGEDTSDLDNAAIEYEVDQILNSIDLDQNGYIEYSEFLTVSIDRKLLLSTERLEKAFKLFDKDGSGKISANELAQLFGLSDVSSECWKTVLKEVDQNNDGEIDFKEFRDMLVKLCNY
# Protein kinase 7 (PK7), Plasmodium falciparum 3D7 (PF3D7_0213400), sequence (Q7YTF7 1-343): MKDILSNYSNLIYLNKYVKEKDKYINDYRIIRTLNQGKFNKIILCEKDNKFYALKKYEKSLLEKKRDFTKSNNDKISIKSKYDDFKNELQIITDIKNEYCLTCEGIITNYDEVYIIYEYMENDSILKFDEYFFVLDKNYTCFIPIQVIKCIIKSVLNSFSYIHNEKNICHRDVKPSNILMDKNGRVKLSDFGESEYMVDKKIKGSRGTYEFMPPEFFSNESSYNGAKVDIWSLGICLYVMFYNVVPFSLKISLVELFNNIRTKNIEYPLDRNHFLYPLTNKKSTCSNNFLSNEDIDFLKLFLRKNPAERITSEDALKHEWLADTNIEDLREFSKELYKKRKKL
# Plasmodium falciparum protein kinase 6 (PK6, PF3D7_1337100), sequence (Q8IDW1 1-305): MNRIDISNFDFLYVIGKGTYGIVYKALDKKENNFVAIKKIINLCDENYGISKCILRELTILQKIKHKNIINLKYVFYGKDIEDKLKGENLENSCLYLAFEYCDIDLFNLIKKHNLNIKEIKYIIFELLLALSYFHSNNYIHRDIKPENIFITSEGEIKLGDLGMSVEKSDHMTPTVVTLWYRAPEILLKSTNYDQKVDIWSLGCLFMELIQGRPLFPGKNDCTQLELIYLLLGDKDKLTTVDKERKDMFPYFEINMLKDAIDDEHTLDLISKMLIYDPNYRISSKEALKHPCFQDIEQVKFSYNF
# L-lactate dehydrogenase (Plasmodium falciparum (isolate CDC / Honduras)), sequence (Q27743 whole entry, looked up): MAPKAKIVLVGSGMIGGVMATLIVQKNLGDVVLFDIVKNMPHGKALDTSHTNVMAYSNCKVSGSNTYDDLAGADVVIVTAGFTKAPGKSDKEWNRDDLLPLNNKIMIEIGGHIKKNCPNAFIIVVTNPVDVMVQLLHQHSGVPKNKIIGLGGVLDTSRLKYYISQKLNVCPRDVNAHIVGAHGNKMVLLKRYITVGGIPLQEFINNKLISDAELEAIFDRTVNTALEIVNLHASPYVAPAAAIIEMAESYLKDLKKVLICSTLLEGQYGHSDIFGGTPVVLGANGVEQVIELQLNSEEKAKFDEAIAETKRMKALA
# Calcium-dependent protein kinase 1 (Plasmodium falciparum (isolate 3D7)), sequence (P62344 whole entry, looked up): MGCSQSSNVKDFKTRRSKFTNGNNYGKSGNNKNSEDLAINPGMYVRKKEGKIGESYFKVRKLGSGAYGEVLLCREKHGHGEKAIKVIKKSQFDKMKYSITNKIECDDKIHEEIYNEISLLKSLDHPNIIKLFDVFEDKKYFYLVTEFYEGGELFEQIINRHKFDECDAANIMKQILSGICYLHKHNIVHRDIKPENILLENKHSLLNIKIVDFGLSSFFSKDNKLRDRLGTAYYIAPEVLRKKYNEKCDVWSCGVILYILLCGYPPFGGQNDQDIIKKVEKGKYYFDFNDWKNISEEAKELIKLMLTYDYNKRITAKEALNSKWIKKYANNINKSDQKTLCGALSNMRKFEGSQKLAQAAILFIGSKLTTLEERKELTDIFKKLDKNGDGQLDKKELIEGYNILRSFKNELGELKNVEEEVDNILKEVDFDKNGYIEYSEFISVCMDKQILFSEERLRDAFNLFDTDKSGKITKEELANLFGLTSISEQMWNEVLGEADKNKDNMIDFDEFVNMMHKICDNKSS
SMILES,growth inhibition [1],inhibition [2],inhibition [3] [%],growth inhibition [4],outcome [5],outcome [6],outcome [7],outcome [8]
COc1ccc2nccc(NN=Cc3ccc([N+](=O)[O-])cc3)c2c1,68% (active),9%,-2,100% (active),inactive,inactive,inactive,inactive
CCN(CC)CCN(Cc1ccc(-c2ccc(C(F)(F)F)cc2)cc1)C(=O)Cn1c(CCc2c(F)cccc2F)nc(=O)c2ccccc21,61% (active),36%,-3,102% (active),inactive,inactive,inactive,inactive
Fc1cc(Cl)ccc1Nc1ccnc(Nc2ccc3cn[nH]c3c2)n1,56% (active),8%,-3,97% (active),inactive,inactive,inactive,inactive
COc1ccc(CN(C)CCCc2ccc(NC(=O)Cc3ccc4nc(-c5ccccc5)ccc4c3)cc2)cc1OC,-2%,10%,-3,98% (active),inactive,inactive,inactive,inactive
CS(=O)(=O)CCNc1cc(N2CCc3ncnc(Nc4ccc(OCc5cccc(F)c5)c(Cl)c4)c3C2)ncn1,50% (active),-17%,5,96% (active),inactive,inactive,inactive,inactive
COc1ccc(NC(=O)Nc2cccc(-c3cccc(-c4nc5ccc(F)cc5[nH]4)c3)c2)cc1,39%,59% (active),5,99% (active),inactive,inactive,inactive,inactive
CC(C)N1CCC(N(Cc2ccc(-c3ccc(C(F)(F)F)cc3)cc2)C(=O)Cn2c(CCc3cccc(F)c3F)cc(=O)c3ccccc32)CC1,73% (active),50% (active),-6,99% (active),inactive,inactive,inactive,inactive
CS(=O)(=O)c1ccc(CNCc2ccc(-c3cccc(-c4nc5ccc(C(F)(F)F)cc5[nH]4)c3)cc2)cc1,100% (active),54% (active),8,102% (active),inactive,inactive,inactive,inactive
Cc1cnc(C(=O)Nc2cccc(-c3ccc(-c4nc5ccc(C(F)(F)F)cc5[nH]4)s3)c2)cn1,14%,35%,-7,86% (active),inactive,inactive,inactive,inactive
NC(=O)c1cccc(C(=O)Nc2ccc(-c3cccc(-c4nc5ccc(F)cc5[nH]4)c3)cc2)c1,5%,45%,-5,94% (active),inactive,inactive,inactive,inactive
c1ccc(-c2cc(NCCCCNc3cc(-c4ccccc4)nc4ccccc34)c3ccccc3n2)cc1,97% (active),70% (active),0,102% (active),inactive,inactive,inactive,inactive
N#Cc1ccc2c(c1)CCN(CCC1CCC(NC(=O)/C=C/c3nc4ccccc4s3)CC1)CC2 (configuration not stated),-2%,6%,-4,90% (active),inactive,inactive,inactive,inactive
COc1ccccc1C1CCN(C2CCC(NC(=O)/C=C/c3ccc4c(c3)OC(F)(F)O4)CC2)CC1 (configuration not stated),31%,52% (active),-2,98% (active),inactive,inactive,inactive,inactive
N#Cc1ccc2[nH]cc(-c3cn4cc(SC5CCCC5)ccc4n3)c2c1,21%,1%,3,92% (active),inactive,inactive,inactive,inactive
CC(Cc1ccc(OCCN2CCN(c3cccc(C(F)(F)F)c3)CC2)cc1)NCC(O)c1cccc(C(F)(F)F)c1 (configuration not stated),91% (active),11%,0,97% (active),inactive,inactive,inactive,inactive
CN(C(=O)Nc1ccc(F)cc1)C1CCN(CCCCCNC(=O)/C=C/c2ccc(Cl)c(Cl)c2)CC1,-3%,38%,-5,89% (active),inactive,inactive,inactive,inactive
O=C(Nc1cccc(F)c1)NC1CCN(CCCCCNC(=O)[C@@H]2C[C@H]2c2ccc(Cl)c(Cl)c2)CC1,12%,41%,4,101% (active),inactive,inactive,inactive,inactive
Cc1ccc(CNC(=O)c2ccc(CN3CCCN(Cc4ccsc4)CC3)cc2)cc1,-1%,16%,5,93% (active),inactive,inactive,inactive,inactive
CC(C)(Oc1ccc(Cl)cc1)C(=O)NCCC1CCN(CCCCCNC(=O)/C=C/c2ccc(Cl)c(Cl)c2)CC1,37%,73% (active),-1,87% (active),inactive,inactive,inactive,inactive
COc1ccc2nc(-c3ccccc3)cc(NCCN(C)C)c2c1,23%,-1%,-3,101% (active),inactive,inactive,inactive,inactive

SMILES,growth inhibition [1],inhibition [2],inhibition [3] [%],growth inhibition [4],outcome [5],outcome [6],outcome [7],outcome [8]
Cn1c(NC2=NC3(c4ccccn4)N=C(Nc4nc5ccccc5n4C)NC3(c3ccccn3)N2)nc2ccccc21 (configuration not stated),44%,12%,0,99% (active),inactive,inactive,inactive,inactive
CN1CCN(c2ccc(CNc3ccc4ncc(-c5cccc(OC(F)(F)F)c5)n4n3)cc2)CC1,78% (active),25%,3,89% (active),inactive,inactive,inactive,inactive
COc1cccc(Nc2nccc(NCC(O)c3ccc(C(F)(F)F)cc3)n2)c1 (configuration not stated),28%,14%,-4,99% (active),inactive,inactive,inactive,inactive
COc1ccc(NC(=O)c2ccc(C=Cc3ccc(C(F)(F)F)cc3)cc2)cc1N1CCN(C)CC1,47%,46%,-6,99% (active),inactive,inactive,inactive,inactive
CNC(=O)c1cnc(Nc2ccc(OCC(O)CN(C)C)cc2)nc1Nc1cccc([N+](=O)[O-])c1 (configuration not stated),94% (active),52% (active),-1,100% (active),inactive,inactive,inactive,inactive
CC1CN(c2ccc(NC(=O)c3cccs3)cc2)CCN1Cc1cccc(F)c1 (configuration not stated),96% (active),5%,0,96% (active),inactive,inactive,inactive,inactive
Cc1cc(CNC(=O)c2ccc(-c3ccc(-c4nc5ccc(C(F)(F)F)cc5[nH]4)s3)cc2)on1,56% (active),15%,-1,93% (active),inactive,inactive,inactive,inactive
OC(CNc1ccnc(Nc2cccc(Cl)c2)n1)c1ccc(C(F)(F)F)cc1 (configuration not stated),61% (active),13%,5,101% (active),inactive,inactive,inactive,inactive
Cc1cc(C)nc(-n2[nH]c(C)c(Cc3ccc(C(C)(C)C)cc3)c2=O)n1,61% (active),-9%,-1,88% (active),inactive,inactive,inactive,inactive
O=C(Nc1ccc(Cl)c(Cl)c1)Nc1ccccc1N1CCNCC1,22%,17%,1,101% (active),inactive,inactive,inactive,inactive
COc1ccc(NC(=O)[C@H](Cc2ccccc2)Nc2cc(C)nc(NCc3ccccc3C)n2)cc1,71% (active),16%,2,101% (active),inactive,inactive,inactive,inactive
O=C1OC(c2ccccc2)(c2ccccc2)CN1C1CCN(Cc2ccc(O)c(Cl)c2)C1 (configuration not stated),93% (active),10%,3,100% (active),inactive,inactive,inactive,inactive
COc1cccc(Cc2c(C)nc3nc(N)nc(N)c3c2C)c1,1%,65% (active),-2,95% (active),inactive,inactive,inactive,inactive
CC[C@H](C)CNC(=O)c1cccc(-c2cccc(CNCC3CNCCCO3)c2)n1 (some centres not stated),54% (active),15%,1,91% (active),inactive,inactive,inactive,inactive
COc1cc(CCCON2C(N)=NC(N)=NC2(C)C)cc(OC)c1OC,94% (active),68% (active),-2,98% (active),inactive,inactive,inactive,inactive
COc1cc2nccc(Nc3ccc4c(cnn4Cc4ccccc4F)c3)c2cc1OC,91% (active),55% (active),-8,101% (active),inactive,inactive,inactive,inactive
COc1ccc(Br)cc1/C=C/C(=O)Nc1cccc(C2CCCN(C)C2)c1 (configuration not stated),30%,12%,1,99% (active),inactive,inactive,inactive,inactive
O=C(Nc1ccc(C(=O)N2CCN(CCN3CCN(c4cccc(C(F)(F)F)c4)CC3)CC2)cc1)c1ccc(OC(F)(F)F)cc1,25%,38%,7,95% (active),inactive,inactive,inactive,inactive
CCNc1cc(C(=O)N[C@@H](Cc2ccccc2)[C@H](O)CNC2CCCCC2)cc(N2CCCCS2(=O)=O)c1,98% (active),11%,-4,99% (active),inactive,inactive,inactive,inactive
